# Bioassay records as filed in PubChem BioAssay.
# Compounds with a hit are over-represented: about 13% of the library has one in this group of screens.
# Pf growth 96h – Primary qHTS for delayed death inhibitors of the malarial parasite plastid, 96 hour incubation | AID 504834, 2011 | 6.9% of 320,000 active | Potency, µM (top dose mostly 28.7 µM), without a hit: at the top dose activity change, negative = inhibition, most hits filed as inhibitors | P. falciparum luciferase reporter growth, 96 h; further: potency means the concentration at half of the fitted maximal effect
#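 Erythrocytes infected with luciferase-expressing P. falciparum were dispensed at 2% hematocrit and 0.05% parasitemia (final), then incubated with compounds 96 hours at 37 C in 5% CO2. Luminescence after detection reagent addition reported growth.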
# HCMV antiviral – qHTS Assay for inhibitors of the human cytomegalovirus (HCMV); HFF cells, HCMV-luciferase reporter, 72 h; stronger effect = lower value; activity change, negative = inhibition, % at 57.5 µM; 4.5% of 410,000 active; AID 1259415, 2018; in the data active means activity change below about -60%; inconclusive means no clear call, values can overlap the other calls; inactive means above about -39%
#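 Human foreskin fibroblasts infected with luciferase-reporter HCMV at MOI 1 PFU/cell, compounds at two doses. Luciferase measured 72 h post infection; normalized to buffer-only basal and Salinomycin (10uM) controls.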
# HCV inh – qHTS Assay for Inhibitors of Hepatitis C Virus (HCV); Huh7.5.1 HCVcc-Cre infection, luciferase reporter, 44 h; Potency, µM (series often up to 41.8 µM), inactives show at the highest dose activity change, negative = inhibition, actives largely listed as inhibitors; 3.4% of 340,000 active; AID 651820, 2012; further: potency means the concentration at half of the fitted maximal effect
#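 A cell-based infection assay in which seeded cells (1,000 per well) receive test compound after 4 h, are inoculated with HCVcc-Cre at approximately 0.5 moi, and are incubated 44 h before luminescence detection.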
# Pf growth 48h – Primary qHTS for delayed death inhibitors of the malarial parasite plastid, 48 hour incubation; P. falciparum luciferase growth in erythrocytes, 48 h; Potency, µM (doses to about 28.7 µM), for the others: at the highest dose activity change, negative = inhibition, actives largely listed as inhibitors; 5.9% of 310,000 active; further: potency means the concentration at half of the fitted maximal effect
#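 First compound was added to culture medium, then infected red cells at 0.1% parasitemia and 2% hematocrit (final). After incubation at 37 C under 5% CO2, luciferase detection reagent was dispensed and light output recorded.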
# * hit, by the source's call; u = inconclusive; x = no result shown; ! = a repeat was not active; [ ] = another dose, or the depositor's remark. Unless noted, the call rests on the fitted dose curve; in most records, active means well fitted inhibition curve with a large enough effect; inconclusive means small, poorly fitted or top-dose-only effect, or another doubt; inactive means no such curve, though single readings can be large or run the other way. On the % scale 0 is the no-effect control and ±100 the full control effect.
SMILES,Pf growth 96h,HCMV antiviral,HCV inh,Pf growth 48h
CCOc1ccc2[nH]c(=O)c(CN(Cc3cccs3)Cc3nnnn3C(C)(C)C)cc2c1,19%,u,-16%,12µM*
CC(C)c1ccc(S(=O)(=O)N2CCC(N3CCN(Cc4ccccc4)C(=O)C3=O)CC2)cc1,x,7,x,x
CCc1c(C)nc2cc(-c3ccc(OC)c(OC)c3)nn2c1N1CCCC1,0%,u,1.8µM*,13µM*
Cc1nn2c(=O)cc(COC(=O)c3ccccc3NC(=O)c3ccccc3C)nc2s1,x,214,x,x
O=C(CN1CCN(C2CCCCC2)CC1)c1c[nH]c2ccccc12,u,129,-20%,19%
CCC1(O)C(=O)OCc2c1cc1n(c2=O)Cc2cc3cc(O)ccc3nc2-1 (configuration not stated),x,-107*,-15%,x
Cc1cc(C(=O)N2CCN(c3cccc(C)c3C)CC2)c2c(C)nn(-c3ccccc3)c2n1,x,10,x,x
COc1ccc(C(=O)/C=C/c2ccc(OC)c(O)c2)c(F)c1,u,u,14µM*,u
COc1cc2[nH]c3c(N4CCN(c5ccccn5)CC4)ncnc3c2cc1OC,15µM*,x,6.3µM*,9.3µM*
COc1ccc(Cl)cc1C(=O)Nc1ccc2nc3n(c(=O)c2c1)CCCC3,2.1µM*,u,u,u
COc1cc2cncc(Cc3ccc(Cl)cc3)c2cc1OC,u,x,u,8.3µM*
C/C(=N\NC(=O)c1cc(-c2ccccc2C)nc2ccccc12)c1cccnc1,u,u,6%,1.9µM*
COc1ccc(C(C)=O)cc1CC(=O)Nc1cccc(S(=O)(=O)N2CCOCC2)c1,7.4µM*,6,-4%,13µM*
O=C(CSc1nc2ccc(Cl)cc2[nH]1)N1CCN(C(=O)c2ccco2)CC1,u,-65*,-15%,1%
Cc1ccc(C)c(S(=O)(=O)N2CCN(C(=O)c3ccccc3Cc3ccccc3)CC2)c1,u,-17,u,12µM*
COc1ccccc1CNC(=O)C(=O)NCCC1CCCCN1S(=O)(=O)c1cccs1 (configuration not stated),12µM*,-12,11µM*,u
CN(CC(=O)Nc1ccc(Cl)cc1F)C1CCS(=O)(=O)C1 (configuration not stated),17%,-100*,8%,1%
CCN(CC)c1ccc(NC(=O)CN2C(=O)c3cccnc3Oc3ccccc32)c(C)c1,x,0,x,x
COc1ccccc1NC(=O)CSC1=Nc2ccccc2C2=NC(CCC(=O)NCc3ccco3)C(=O)N12 (configuration not stated),x,-15,x,x
CCOC(=O)c1ccc(NC(=O)c2nc(SC(C)C)ncc2Cl)cc1,x,-11,x,x
CCc1cccc(C)c1NC(=O)CSc1nc2c(c(=O)[nH]1)CCC2,x,-7,x,x
CCOC(=O)CC1(C)c2nc(NC(C)=O)sc2Cc2sc(NC(C)=O)nc21,x,-97*,x,x
COc1ccc(NC(=O)c2cc(=O)c3ccc(C)c(C)c3o2)cc1Cl,x,2,x,x
Cc1ccc(Nc2c(-c3ccccn3)nc3cccc(C)n23)cc1,u,0,6.3µM*,u
COCC(C)N=C1NN=C(c2cc(C)n(Cc3ccccc3Cl)c2C)CS1 (configuration not stated),-26%,-79*,u,14%
SMILES,Pf growth 96h,HCMV antiviral,HCV inh,Pf growth 48h
FC(F)(F)c1cccc(-c2nc3nc(Cl)c(Cl)nc3[nH]2)c1,-99%,x,11µM*,28%
CCCC[C@@H]1C[C@H]1[C@@H](NC(=O)c1cccs1)c1ccc(C(F)(F)F)cc1,x,x,-2%,x
CCNc1ccc(Br)cc(C(=O)/C=C/c2ccc(Cl)cc2)c1=O,u,x,u,-72%
COc1cccc(NC(=O)c2oc3ccc(S(=O)(=O)N4CCC5(CC4)OCCO5)cc3c2C)c1,x,-7,x,x
COc1ccc(N2CCN(c3ncnc4c3[nH]c3ccccc34)CC2)cc1,u,-92*,5.6µM*,u
Cc1cc(C(=O)NC2CCCc3c2cnn3-c2ccc(C)c(C)c2)no1 (configuration not stated),-8%,-30,u,-19%
Cc1ccccc1[C@@]1(C)ON(c2ccccc2C(F)(F)F)C1=O,1µM*,-11,u,1.7µM*
N#Cc1ccc(OCC(O)CN2CCN(c3ncc(C(F)(F)F)cc3Cl)CC2)cc1 (configuration not stated),-39%,-72*,u,u
Cc1ccn2c(=O)c(C(=O)NCCc3ccccc3)c(O)nc2c1,x,7,x,x
COc1cc(/C=N/Nc2nc(Nc3ccccc3)nc(N3CCOCC3)n2)ccc1OC(=O)c1ccco1,u,35,u,u
c1csc(C(c2nnnn2C2CCCC2)N2CCOCC2)c1 (configuration not stated),-21%,-21,-1%,4%
COc1cc(/C=N/Nc2ccc(S(N)(=O)=O)cc2)cc(OC)c1OC,24%,4,10µM*,6%
CC(C)(C)OC(=O)N/N=C/c1cc(N=Nc2ccccc2)ccc1O,u,14,32µM*,u
COc1ccccc1NC(=O)N1CCOCC1,2%,5,27%,11%
O=C(c1ccc(C(F)(F)F)cc1)C1CCCN(Cc2ccncc2)C1 (configuration not stated),9%,u,6.3µM*,12µM*
COc1ccc(C(=O)c2ccc([N+](=O)[O-])cc2Cl)cc1,27%,u,-21%,-7%
C=C(C)COc1ccc(-c2nc(N)ncc2-c2ccc(Br)cc2)c(O)c1,u,-20,u,8.3µM*
Cc1ccccc1OCCc1c(C)[nH]c(=S)[nH]c1=O,44%,-64*,-25%,-4%
COc1cccc(C2/C(=C(/O)c3ccc4c(c3)OCO4)C(=O)C(=O)N2CCN2CCOCC2)c1 (configuration not stated),u,-62*,4%,-4%
COc1ccc2c(c1)C1=NN(/C(C)=C\C(C)=O)C(c3ccccc3)C1CC2 (configuration not stated),1%,28,u,13µM*
Cc1cc(C(=O)Nc2ccon2)cs1,u,9,10%,24%
Cc1ccc(OCCn2nnc3sc4c(c3c2=O)CCC(C)C4)cc1 (configuration not stated),x,0,x,x
O=C(NCc1ccccc1F)C1CCCN(C(=O)N2CCOc3ccccc32)C1 (configuration not stated),x,-12,x,x
Cc1ccccc1/C=N/Nc1ccnc2cc(Cl)ccc12,0.83µM*,-69*,u,0.83µM*
O=C(C1CCN(S(=O)(=O)N2CCOCC2)CC1)N1CCN(c2ccc(F)cc2)CC1,-26%,-74*,u,-1%
SMILES,Pf growth 96h,HCMV antiviral,HCV inh,Pf growth 48h
CCCCCn1c2nc3ccccc3nc2c2c(=O)n(CC(C)C)cnc21,2.9µM*,x,23%,x
COC(=O)c1ccc(COc2ccc(-c3nnn(CC(=O)NC(C)(C)C)n3)cc2)cc1,7.4µM*,-35,11%,u
COc1cc(NC(=O)CCn2cnc3ccccc3c2=O)cc(OC)c1,x,17,x,x
CCO[C@H]1OC(C(=O)N2CCN(Cc3ccc4c(c3)OCO4)CC2)=C[C@@H](c2ccccc2)[C@@H]1CCCO,u,-7,u,u
CCc1nn(CC(=O)NCCc2ccc(SC)cc2)c(=O)c2cc3sccc3n12,x,-8,x,x
O=CNc1ccc2c3c(cccc13)-c1ccccc1-2,x,34,2.8µM*,x
